CIT2 TOR yeast = yeast TOR pathway CIT2-GFP modulation; S. cerevisiae CIT2-GFP strain, flow cytometry, 3 h; 100 means same as DMSO wells; GFP response vs DMSO, % at 10 µM; 320,000 compounds, 0.065% hits; AID 2029;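 active = GFP response relative to DMSO above a set limit, near the screen mean plus 3 SD, cut at about 150% in these data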;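 also: ratio of well median GFP fluorescence to mean of DMSO wells on the plate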
AGP1-GFP MLPCN = alters AGP1-GFP fluorescence in TOR pathway yeast screen | AID 2066 | 320,000 compounds, 0.02% hits | GFP response vs DMSO, % at 10 µM | S. cerevisiae AGP1-GFP multiplex flow cytometry, 3 h; GFP as percent of DMSO wells;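 active = GFP response relative to DMSO above a set limit, near screen average plus 3 SD, cut at about 150% in these data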;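 also: median GFP channel fluorescence of the gated AGP1 strain per well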
LAP4-GFP MLPCN = modulators of TOR pathway LAP4-GFP in S. cerevisiae; S. cerevisiae LAP4-GFP multiplex, flow cytometry GFP, 3 h; median GFP as percent of DMSO wells; GFP response vs DMSO, % at 10 µM; 320,000 compounds, 0.34% hits;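 active = GFP response vs DMSO above a set limit, about the screen mean plus 3 SD, cut at about 150% in these data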
MEP2-GFP yeast = alters MEP2-GFP fluorescence in TOR pathway yeast screen; S. cerevisiae MEP2-GFP strain, flow cytometry GFP, 3 h; 100% = DMSO control level; GFP response vs DMSO, % at 10 µM; 330,000 compounds, 0.51% hits; AID 2016;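 active = GFP response versus DMSO above a set limit, roughly screen mean plus 3 SD, cut at about 180% in these data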;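 also: median GFP fluorescence of the barcode-gated MEP2-GFP cells per well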
RPL19A TOR yeast = modulators of TOR pathway RPL19A-GFP in S. cerevisiae. S. cerevisiae RPL19A-GFP strain, flow cytometry, 3 h; hits give low values. percent response vs DMSO, % at 10 µM. 330,000 compounds, 0.3% hits;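 active = percent response vs DMSO below 50%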;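 also: median channel GFP fluorescence of the barcoded RPL19A-GFP strain; ratio of sample median GFP to plate DMSO average so 100% = DMSO; lower means less RPL19A-GFP as with rapamycin TOR inhibition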
LAP4-GFP pick2 = reconfirmed LAP4-GFP TOR pathway modulator in yeast; shares compounds with LAP4-GFP MLPCN; S. cerevisiae LAP4-GFP strain, flow cytometry GFP, 3 h; GFP response vs DMSO, % at 10 µM; 590 compounds, 20% hits; AID 2621;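 active = GFP signal as percent of the solvent control above about 150%, meaning raised reporter expression, limit read from the data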;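 also: ratio of well median GFP fluorescence to plate DMSO mean so 100% = DMSO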
MEP2 cherry2 = second confirmation of modulators of TOR reporter MEP2-GFP in yeast. AID 2622. shares compounds with LAP4-GFP MLPCN. GFP response vs DMSO, % at 10 µM. S. cerevisiae MEP2-GFP strain, flow cytometry GFP, 3 h. 590 compounds, 10% hits;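 active = GFP signal above 150% of the solvent control wells, that is a rise of more than half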;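 also: median channel GFP fluorescence of all gated yeast cells per well; ratio of median GFP to plate DMSO average so 100% = DMSO level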
RPL19A GFP CP2 = second confirmation of modulators of TOR reporter RPL19A-GFP in yeast; GFP response vs DMSO, % at 10 µM; shares compounds with LAP4-GFP MLPCN; 590 compounds, 3% hits; S. cerevisiae RPL19A-GFP strain, flow cytometry GFP, 3 h; hits give low values; 100% means same as DMSO wells;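 active = under 65% GFP response relative to DMSO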;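 also: median GFP channel fluorescence per well over the all cells gate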
CIT2 GFP CP2 = second confirmation of modulators of TOR reporter CIT2-GFP in yeast; shares compounds with LAP4-GFP MLPCN; S. cerevisiae CIT2-GFP strain, flow cytometry GFP, 3 h; DMSO control wells read 100%; GFP response vs DMSO, % at 10 µM; 590 compounds, 8% hits; AID 2624;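 active = GFP response vs DMSO above about 150%, limit read from the data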;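 also: median green fluorescence per well over all gated yeast cells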
AGP1-GFP pick2 = second confirmation of modulators of TOR reporter AGP1-GFP in yeast; percent response vs DMSO, % at 10 µM; AID 2643; shares compounds with LAP4-GFP MLPCN; S. cerevisiae AGP1-GFP strain, flow cytometry GFP, 3 h; 590 tested, under 10 active;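 active = over 150 percent of DMSO response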;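 also: median GFP channel fluorescence over all cells without mother daughter split; sample median GFP divided by mean DMSO control so 100% equals DMSO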
Yeast autofluor = counter-screen for compound autofluorescence in yeast s288c cells; S. cerevisiae s288c, 520 nm autofluorescence, flow cytometry, 3 h; hits give high values; zero means same as solvent-only cells; 610 tested, under 10 active; AID 2757; shares compounds with LAP4-GFP MLPCN; fluorescence change (kMESF span) at 33 µM;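 active = fluorescence span over the dose series, or activity score, above about 33, limit read from the data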
Yeast autofl DR = TOR screen hit shows autofluorescence in yeast s288c; S. cerevisiae s288c parental, compound autofluorescence, flow cytometry, 3 h; shares compounds with LAP4-GFP MLPCN; 110 tested, under 10 active; fluorescence change (span) at 33 µM; AID 488829;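 active = fluorescence change span, or the activity score built from it, above 25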
TORC1 bypass gr = compounds blocking wildtype yeast growth but not TORC1 bypass cells; shares compounds with LAP4-GFP MLPCN; S. cerevisiae BY4741 spot growth rating, 48-72 h; hits give low values; growth rating (0-3) at 30 µM; 120 tested, under 10 active; AID 504456;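 active = growth rating at most 1 for wild type yeast while the TORC1 bypass strain still grows fully, rated 3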
Active calls of the source: *; . = not tested or not shown; [ ] = remark or other dose. A selection: hits, their analogues and other compounds. The true share with any hit is near 0.93%.

SMILES	CIT2 TOR yeast	AGP1-GFP MLPCN	LAP4-GFP MLPCN	MEP2-GFP yeast	RPL19A TOR yeast	LAP4-GFP pick2	MEP2 cherry2	RPL19A GFP CP2	CIT2 GFP CP2	AGP1-GFP pick2	Yeast autofluor	others
CC(=O)N(C1=C(Cl)C(=O)c2ccccc2C1=O)C1CCCCC1	68	8	45	69	8.2*	.	.	.	.	.	7.1
CCCCNC(=O)c1cc2c(-c3ccc(Cl)cc3)nn(C)c2s1	151*	104	157*	216*	105	103	105	100	99	98	.
Cc1ccc(C2=NN(S(C)(=O)=O)C(c3cccs3)C2)cc1 (stereo not given)	95	112	111	105	105	.	.	.	.	.	.
COc1ccc(-c2nc3ncccc3n2O)cc1	108	107	92	102	109	.	.	.	.	.	.
COc1ccc(C2=CC3=C(Br)C(=O)C(C)(O)C(=O)C3=CO2)cc1 (stereo not given)	57	14	98	117	42*	125	150*	34*	160*	24	3.2
Cc1ccc(C)c(N(CC(=O)NC2CCCC2)C(=O)c2csnn2)c1	101	96	98	101	103	.	.	.	.	.	.
CC1=C/C(=N\OS(=O)(=O)c2ccccc2)C(C)=CC1=O	87	97	234*	107	87	.	.	.	.	.	15
O=C(C[C@H]1C/C=C\CCCC(=O)OC[C@H]2CCCN2C1=O)NCCO	102	96	89	91	95	.	.	.	.	.	.
O=C1OC(c2ccc(F)cc2)=C/C1=C\c1ccc(O)cc1	105	101	95	108	103	.	.	.	.	.	.
CCN(CC)c1ccc2cc(-c3nc(-c4ccc(OC)cc4)cs3)c(=O)oc2c1	204*	94	160*	221*	119	.	.	.	.	.	7.5
CCOC(=O)C1=C(C)N(c2ccc(C)cc2)C(=O)/C1=C\c1ccc(O)c(OC)c1	95	106	112	105	100	.	.	.	.	.	.
O=C(Nc1ccc(NC(=O)C2CC2)cc1)c1cccs1	108	101	87	108	118	.	.	.	.	.	.
COc1ccccc1NC(=O)CC(=O)Nc1ccccc1OC	100	97	89	101	103	.	.	.	.	.	.
c1ccc(-c2csc(Nc3cccnc3)n2)nc1	95	94	114	104	94	99	105	102	102	99	0
CN1CCN(C(=O)C2CCN(c3ncc(C(F)(F)F)cc3Cl)CC2)CC1	103	105	104	103	98	.	.	.	.	.	.
O=C(COC(=O)COc1ccc(Cl)cc1)NC1CC1	108	101	98	105	99	.	.	.	.	.	.
O=C(NNC(=S)NC(=O)C12CC3CC(CC(C3)C1)C2)c1ccncc1	.	94	182*	117	83	.	.	.	.	.	1.5
COc1ccc(CNc2nnnn2C)c(OC)c1	102	100	102	105	101	.	.	.	.	.	.
O=[N+]([O-])c1cc(O)c2ncccc2c1	124	98	169*	104	101	.	.	.	.	.	0.71	Yeast autofl DR=1.9;TORC1 bypass gr=3
N/C(=N\OC(=O)c1ccc(Cl)cc1Cl)c1ccccc1	121	71	257*	118	93	.	.	.	.	.	1.7
Cn1nc2c3ccccc3n(Cc3ccccc3)c2nc1=S	103	105	103	103	102	.	.	.	.	.	.
N=C1S/C(=C\c2ccco2)C(=O)N1c1nccs1	72	76	168*	108	101	.	.	.	.	.	0.1
COc1cccc2sc(Nc3nc(-c4ccccn4)cs3)nc12	73	87	169*	100	66	.	.	.	.	.	0.81
Cc1nn(C)c(C)c1N1C(=O)c2cccc3c(Br)ccc(c23)C1=O	85	98	110	101	100	.	.	.	.	.	-0.2
O=C(NC(=S)NNC(=O)c1ccc(Cl)cc1Cl)c1cccnc1	100	96	110	184*	104	.	.	.	.	.	0.91
SMILES	CIT2 TOR yeast	AGP1-GFP MLPCN	LAP4-GFP MLPCN	MEP2-GFP yeast	RPL19A TOR yeast	LAP4-GFP pick2	MEP2 cherry2	RPL19A GFP CP2	CIT2 GFP CP2	AGP1-GFP pick2	Yeast autofluor	others
O=C(OCc1cnc(Cl)s1)c1ccccc1Cl	84	75	100	97	95	.	.	.	.	.	.
COCCN1C(=O)c2ccccc2C(C(=O)Nc2ccc3c(c2)OCCO3)C1c1ccc(F)cc1 (stereo not given)	95	100	103	104	100	.	.	.	.	.	.
O=C(Oc1oc(-c2ccco2)nc1C=Nc1ccccc1)c1ccoc1	87	72	217*	87	91	.	.	.	.	.	-9.6
Cc1ccc(CNC(=O)Cn2nnc3ccccc3c2=O)cc1	98	107	105	100	102	.	.	.	.	.	.
Brc1ccc(-c2ccc(C3Nc4cccc5cccc(c45)N3)o2)cc1	72	94	155*	90	93	127	106	91	87	92	.
COc1ccc(C(=O)/C=C2/C(=O)Nc3ccccc32)cc1OC	102	105	95	103	108	.	.	.	.	.	-2.1
COC(=O)c1ccc(OC(=O)CCc2cc(OC)c(OC)c(OC)c2)cc1	97	107	99	93	95	.	.	.	.	.	.
O=C(CN1CCCCCCC1)N/N=C/c1ccc(F)c(F)c1	96	94	94	107	101	.	.	.	.	.	.

Bioassay records: PubChem, NMMLSC
